Compounds with a hit are over-represented: about 21% of the library has one in this group of screens.
NS1 inh: blocks influenza NS1 protein function | Potency, µM (highest dose often 46.1 µM), for inactives: at the top dose activity, positive = more growth | actives 0.4% (n = 270,000) | AID 2326; calls by dose curve; also: potency is read from the fitted curve at half-maximal effect; actives are rising curves; nearly all actives have a fitted effect of over 50% in size
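S. cerevisiae expressing influenza A NS1, grown in glucose, washed, then diluted 1:100 into pH 6.0 -URA galactose medium with 23 nl compound. Growth recovery read as OD600; NS1-free strain serves as control.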
CHX counter: affects cycloheximide protein synthesis inhibition readout, counter-screen; cell reporter, cycloheximide protein synthesis inhibition counterscreen; max response, %; actives 12% (n = 300,000); in the data active = max response mostly above about 13%, no sharp cut-off; inactive = mostly below about 14%; also: read at 38.3 µM for the half of the compounds with a filed dose; 0% is about no effect
Pf growth 96h: inhibits malaria parasite growth, 96 h | AID 504834 | Potency, µM (top dose mostly 28.7 µM), inactives show at the highest dose activity change, negative = inhibition, most hits filed as inhibitors | actives 6.9% (n = 320,000) | P. falciparum luciferase reporter growth, 96 h; also: potency is read from the fitted curve at half-maximal effect; % is scaled to controls: 0 for no effect and ±100 for the full control effect
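Compounds incubated with erythrocytes infected by luciferase-expressing P. falciparum (2% hematocrit, 0.05% parasitemia final) for 96 hours, 37 C in 5% CO2. Growth inhibition scored as decreased luciferase luminescence.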
FBPA Giardia inh: inhibitors of Giardia lamblia fructose-1,6-bisphosphate aldolase. A8B2U2. purified Giardia FBPA. Potency, µM (series often up to 59.6 µM), without a hit: at the highest dose activity, negative = inhibition, hits mostly inhibitors. actives 0.71% (n = 290,000). AID 2451; also: potency is read from the fitted curve at half-maximal effect; % is scaled to controls: 0 for no effect and ±100 for the full control effect; nearly all actives have a fitted effect of over 55% in size
Target sequence (A8B2U2 whole entry, looked up): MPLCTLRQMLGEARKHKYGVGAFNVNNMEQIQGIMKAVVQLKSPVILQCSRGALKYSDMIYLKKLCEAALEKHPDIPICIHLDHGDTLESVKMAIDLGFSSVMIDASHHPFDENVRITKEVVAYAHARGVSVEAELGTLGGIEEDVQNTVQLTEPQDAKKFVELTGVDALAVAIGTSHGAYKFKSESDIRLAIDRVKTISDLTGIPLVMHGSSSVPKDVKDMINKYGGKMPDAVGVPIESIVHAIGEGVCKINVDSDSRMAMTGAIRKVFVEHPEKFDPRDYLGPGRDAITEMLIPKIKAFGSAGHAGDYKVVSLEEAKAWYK
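40 nM FBPA preincubated 10 min at RT with compound (up to 57.5 uM final), then substrate plus GAPDH/TPI/NAD/arsenate coupling and diaphorase/resazurin added. Fluorescence read after 20 min at RT, 525/598 nm.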
Pf growth 48h: inhibits P. falciparum growth in the first generation, 48 h; P. falciparum luciferase growth in erythrocytes, 48 h; Potency, µM (series often up to 28.7 µM), for the others: at the highest dose activity change, negative = inhibition, usual class: inhibitors; actives 5.9% (n = 310,000); also: potency is read from the fitted curve at half-maximal effect; % is scaled to controls: 0 for no effect and ±100 for the full control effect
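Parasite viability was followed by luminescence of a genomically integrated firefly luciferase. Cultures held 0.1% parasitemia at 2% hematocrit (final), incubated under 5% CO2 at 37 C.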
Shiga inhibitor: Shiga toxin inhibition | inhibition, % at 38.7 µM | Vero cells, Shiga toxin protein synthesis inhibition reporter | actives 9.2% (n = 290,000); in the data active = inhibition mostly above about 28%, no sharp cut-off; inactive = mostly below about 43%; also: 0% is about no effect
Numbers without * were called inactive; [ ] = remark or other dose. Unless noted, calls follow the shape of the dose curve; as a rule, active = well fitted curve in the direction sought with a large enough effect; inconclusive = small, poorly fitted or top-dose-only effect, or another doubt; inactive = no such curve, though single readings can be large; an effect the other way counts as inactive or inconclusive.

How did CCOC(=O)CC(=O)c1[nH]c(C)c(C(=O)OCC)c1C do in these assays?
CHX counter: 26*; Pf growth 96h: 40%[5.75 µM]; FBPA Giardia inh: -2%; Pf growth 48h: 20%; Shiga inhibitor: 46

Results for O=C(N/N=C/C=C/c1ccccc1[N+](=O)[O-])c1cccnc1 ?
NS1 inh: 0%; CHX counter: 6; Pf growth 96h: inconclusive; FBPA Giardia inh: 3%; Pf growth 48h: 4%; Shiga inhibitor: 14

How did COc1ccc(C(=O)NC2CCc3ccccc32)cc1OC1CCN(C(C)=O)CC1 (stereo not given) do in these assays?
NS1 inh: 10%; CHX counter: -3; Pf growth 96h: 13µM*; Pf growth 48h: inconclusive; Shiga inhibitor: -18

How did COc1ccccc1NS(=O)(=O)c1ccc(C(=O)NCCCN2CCOCC2)cc1 do in these assays?
Pf growth 96h: inconclusive; Pf growth 48h: -18%

How did CC1=CC(C)(C)N2C(=O)C3(N=C(N)NC(Nc4ccccc4)=N3)c3cc(C)cc1c32 (stereo not given) do in these assays?
NS1 inh: -8%; CHX counter: -2; Pf growth 96h: -1%; FBPA Giardia inh: 0%; Pf growth 48h: inconclusive; Shiga inhibitor: -5

How did CNC(=O)CSc1nnnn1-c1cc(C)ccc1C do in these assays?
NS1 inh: 7%; CHX counter: -1; Pf growth 96h: 3%; FBPA Giardia inh: 3%; Pf growth 48h: -9%; Shiga inhibitor: -1

What do the screens show for `CCCC(=O)Nc1ccc(C(=O)n2ccc(C)n2)cc1`?
NS1 inh: -5%; CHX counter: 11*; Pf growth 96h: 2%; FBPA Giardia inh: -4%; Pf growth 48h: 39%; Shiga inhibitor: 31

Results for N#CC1=C(N)NC(SCC(=O)Nc2ccccc2)=C(C#N)C12CCCCC2 ?
NS1 inh: -14%; CHX counter: -3; Pf growth 96h: 13µM*; FBPA Giardia inh: -15%; Pf growth 48h: inconclusive; Shiga inhibitor: -6

Results for CCC(=O)Nc1nc(C)c(-c2csc(Nc3cccc(O)c3)n2)s1 ?
NS1 inh: 11%; CHX counter: 36*; Pf growth 96h: -19%; FBPA Giardia inh: -19%; Shiga inhibitor: 50*

What do the screens show for `CC(C)CN(C(=O)CSc1n[nH]c(-c2cccs2)n1)C1CCS(=O)(=O)C1` (stereo not given)?
Pf growth 96h: inconclusive; Pf growth 48h: -1%

What do the screens show for `Cc1ccc(NC(=O)CSCC(=O)N=c2sccn2C)cc1`?
Pf growth 96h: 9%; Pf growth 48h: 0%

Results for COC(=O)c1ccccc1NC(=O)CCCn1nc(C)c2c(C)n(-c3ccccc3)nc2c1=O ?
NS1 inh: 25%; CHX counter: -3; Pf growth 96h: 15µM*; Pf growth 48h: inconclusive; Shiga inhibitor: -2

Results for CCOC(=O)Nc1cc(C)ccc1OC ?
NS1 inh: -5%; CHX counter: -2; Pf growth 96h: -3%; FBPA Giardia inh: -5%; Pf growth 48h: -20%; Shiga inhibitor: -2

What do the screens show for `COC(=O)C(Cc1ccccc1)NC(=O)CCNC(=O)c1ccco1` (stereo not given)?
NS1 inh: -10%; CHX counter: -8; Pf growth 96h: 13%; FBPA Giardia inh: -2%; Pf growth 48h: 12%; Shiga inhibitor: -6

How did Cc1cccc(C(=O)Oc2ccc(/C=N/NC(=O)c3ccccc3O)cc2)c1 do in these assays?
NS1 inh: -16%; CHX counter: 38*; Pf growth 96h: 0%; FBPA Giardia inh: -11%; Pf growth 48h: inconclusive; Shiga inhibitor: active

How did CCn1c2ccccc2c2cc(NC(=O)CN3CCCC3)ccc21 do in these assays?
NS1 inh: -23%; CHX counter: -2; Pf growth 96h: -28%; FBPA Giardia inh: 8%; Pf growth 48h: 6%; Shiga inhibitor: -6

How did Cc1cccc(Cn2cnc3c(nnn3Cc3ccc(Cl)cc3)c2=O)c1 do in these assays?
NS1 inh: 1%; CHX counter: -1; Pf growth 96h: 4.1µM*; FBPA Giardia inh: 1%; Pf growth 48h: inconclusive; Shiga inhibitor: -20

What do the screens show for `O=C(Nc1ccc(-n2cc(Cl)cn2)cc1)c1ccncc1`?
NS1 inh: -2%; CHX counter: 8; Pf growth 96h: -12%; FBPA Giardia inh: 4%; Pf growth 48h: 1%; Shiga inhibitor: 10

Results for CCOC(=O)c1oc2cccc(OC(C)=O)c2c1C ?
NS1 inh: -81%; CHX counter: 39*; Pf growth 96h: 8%; FBPA Giardia inh: 11%; Pf growth 48h: 35%; Shiga inhibitor: 68*

What do the screens show for `O=C(COC(=O)C1=COCCO1)NC1CCCCCCC1`?
CHX counter: 29*; Pf growth 96h: 15%; FBPA Giardia inh: -1%; Pf growth 48h: 108%; Shiga inhibitor: 46*

Results for N/C(Cc1ccc(Cl)c(Cl)c1)=N\OC(=O)c1ccc(Br)o1 ?
NS1 inh: -60%; CHX counter: -2; Pf growth 96h: 15µM*; FBPA Giardia inh: 2%; Pf growth 48h: 15µM*; Shiga inhibitor: -4

What do the screens show for `CCOc1ncccc1C(=O)NCCCSc1ccccc1`?
NS1 inh: -11%; CHX counter: 1; Pf growth 96h: -14%; FBPA Giardia inh: 12%; Pf growth 48h: -10%; Shiga inhibitor: 16

What do the screens show for `COc1ccc(N2CCN(C(=O)COC(=O)c3cc(S(=O)(=O)N(C)C)ccc3N3CCCC3)CC2)cc1`?
Pf growth 96h: inconclusive; Pf growth 48h: 10µM*

How did O=C(OCCCCN1C(=O)c2ccccc2C1=O)c1n[nH]c2ccccc12 do in these assays?
NS1 inh: -41%; CHX counter: 5; Pf growth 96h: 13µM*; FBPA Giardia inh: -2%; Pf growth 48h: inconclusive; Shiga inhibitor: -8

Results for COc1ccc(CNC(=O)Cn2ncn3cccc3c2=O)cc1 ?
CHX counter: 26*; Pf growth 96h: 335%; FBPA Giardia inh: 1%; Pf growth 48h: 252%; Shiga inhibitor: 30

Results for O=C(Nc1ccc(N2CCN(C(=O)c3cccs3)CC2)cc1)c1cccc(F)c1 ?
NS1 inh: -4%; CHX counter: 1; Pf growth 96h: 7%; FBPA Giardia inh: -1%; Pf growth 48h: inconclusive; Shiga inhibitor: 17

Results for O=C(O)Cc1ccc(C(=O)c2ccc(F)cc2)s1 ?
NS1 inh: -3%; CHX counter: -4; Pf growth 96h: -18%; FBPA Giardia inh: 12%; Shiga inhibitor: 1

What do the screens show for `COc1ccc(C(=O)NCC2CCCO2)cc1` (stereo not given)?
NS1 inh: 5%; CHX counter: 36*; Pf growth 96h: 27%; FBPA Giardia inh: 28%; Pf growth 48h: 59%; Shiga inhibitor: 54*

How did CN1C(=O)CSc2ccc(NC(=O)N3CCC(N4CCCCC4)CC3)cc21 do in these assays?
NS1 inh: -2%; CHX counter: -3; Pf growth 96h: 12µM*; FBPA Giardia inh: 2%; Shiga inhibitor: 4

From PubChem BioAssay
